The sample as a whole holds a higher share of hits than the screen did.
Pf Dd2 inh – blocks in vitro growth of P. falciparum Dd2; Potency, µM (series often up to 28.9 µM), without a hit: at the highest dose activity, negative = inhibition, most hits filed as inhibitors; P. falciparum Dd2 growth, SYBR Green, 72 h; actives 4.3% (n = 120,000); AID 1347417; active means well fitted inhibition curve with a large enough effect;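 further: plate controls were DMSO vehicle for no effect and reference drug for full effect; nearly all actives have a fitted effect of over 65% in size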
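Infected erythrocytes (Dd2, 0.3% parasitemia, 2.5% hematocrit final) are added to compound in RPMI-1640/Albumax II medium, grown 72 h at 37C in low oxygen, then lysed with saponin/Triton-X containing SYBR Green and read by fluorescence.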
* hit, by the source's call; i = inactive; [ ] = another dose, or the depositor's remark. Potency means the concentration at half of the fitted maximal effect.

SMILES	Pf Dd2 inh
Cc1cccc(C(C)C)c1NC(=O)C1CCCN1S(=O)(=O)c1cccc2nsnc12 (stereo unspecified)	43%
CCCN1C(=O)c2[nH]nc(-c3ccccc3O)c2C1c1cccc(OCc2ccccc2)c1 (stereo unspecified)	4.5µM*
COc1ccc2c(c1)CCN=C2C[C@H]1CN(C(=O)c2c(C)noc2C)CC[C@H]1CC(=O)O	19%
Cc1ccc(C)c(NC(=O)Cn2cc(C(=O)c3ccc(Cl)cc3)c(=O)c3ccc(C)nc32)c1	-10%
Cc1ccccc1N1CCN(S(=O)(=O)c2nnc(NC(=O)c3ccccc3)s2)CC1	-1%
Cc1ccc(C(=O)N(C)C2CCc3ccccc32)cc1 (stereo unspecified)	1%[44.1 µM]
CC(C)NC(=O)N1CCN(C(=O)c2cccs2)[C@@H](C(=O)N[C@H](Cc2c[nH]c3ccccc23)C(N)=O)C1	i
Cc1ccc(-c2noc([C@@H]3CCCN3C(=O)c3cnccn3)n2)cc1	3%
CN1C(=O)CS(=O)(=O)C12CCN(C(=O)c1ccc(F)cc1F)CC2	28%
CCc1ccc(C(=O)N2CCC(C3CCN(S(C)(=O)=O)CC3)C2)cc1 (stereo unspecified)	-19%
COc1ccc(-c2nsc(NC(=O)COc3ccc(C)c(C)c3)n2)cc1	21%
O=C(Nc1cccc2ccccc12)O[C@@H]1CO[C@H]2[C@@H]1OC[C@@H]2NC(=O)C1CCC1	17%[44.1 µM]
Cc1nc(-c2ccccc2)sc1-c1ccc(SCC(=O)Nc2cccc(C(F)(F)F)c2)nn1	-8%
COc1ccc(CCNC(=O)CN2C(=O)NC3(CCOCC3)C2=O)cc1OC	6%
COCCNC(=O)[C@H]1C[C@H](Oc2ccccc2)CN1C(=O)Cc1cccc(C)c1	-1%
CN1CCN(c2ccc(-c3noc([C@@H]4CCCN4Cc4ccccc4)n3)cn2)CC1	7.9µM*
COCCN1C(=O)c2ccccc2C(C(=O)NC2CCCC2)C12CCCCC2 (stereo unspecified)	12%
Cc1cnc(C(=O)N2CCC(c3nc(C4CCOCC4)no3)CC2)cn1	-16%
c1csc(CN2CCC(Oc3ccccc3-c3nc(-c4cnccn4)no3)C2)c1 (stereo unspecified)	5.6µM*
C=CCn1cc(CN2CCOc3c(O)cc(-c4cccc(Cl)c4)cc3C2)cn1	11µM*
Cc1ncc(CO)c2c1Oc1nc(-c3ccc(F)cc3)nc(SCc3ccc(F)cc3Cl)c1C2	64%[0.594 µM]
CCCNC(=O)CCc1cc2cc(OC)ccc2[nH]c1=O	20%
COc1ccc(C(=O)NC[C@@H]2C=C(C)[C@H](CC(=O)O)C[C@H]2C(C)C)cc1	-5%[44.1 µM]
Cc1ccc(C(=O)N2[C@H]3CC[C@@H]2c2cnc(C)nc2C3)cn1	21%
C=CCN(C)C[C@H]1CN2CC[C@H]1C[C@@H]2CNC(=O)NC(C)C	26%[44.1 µM]
SMILES	Pf Dd2 inh
COc1ccc(S(=O)(=O)N2CCC(c3noc(-c4cccnc4)n3)C2)cc1 (stereo unspecified)	i[5.79 µM]
N#Cc1ccc(CN2CCC3(CC2)CC(=O)c2ccc(Cl)cc2O3)cc1	11µM*
CC(=O)N1CCCc2cc(S(=O)(=O)NCc3ccc(N(C)C)cc3)ccc21	-6%
COC(=O)[C@@H]1Cc2c([nH]c3ccccc23)[C@H]2C[C@H](NC[C@H]3CCCO3)C[C@@H](c3ccccc3F)N21	-14%
O=C(O)C[C@@H]1CCN(C(=O)C2CCC2)C[C@@H]1CCN1CCN(c2cccc(C(F)(F)F)c2)CC1	-5%
CCN1c2cc(C(=O)NC3CCCC3)ccc2C(=O)N2CCCCCC21 (stereo unspecified)	i
O=C1Nc2ccccc2CC12CCCN2CC1CCCCC1 (stereo unspecified)	7.1µM*
CC(C)(C)C(=O)N[C@H]1CO[C@H]2[C@@H]1OC[C@@H]2Nc1nccc(-c2cccc(C#N)c2)n1	i
CC1=C[C@@H](CN2CCOCC2)[C@H](C(C)C)C[C@H]1Cc1nnc(-c2ccncc2)o1	-12%[44.1 µM]
O=C(Nc1ccc2ncnc(N3CCCCC3)c2c1)c1ccccc1	i
CCCC(=O)NC1CCN(c2cnn(C)c(=O)c2)CC1	1%
Cc1cccc(-n2ncc3c(N4CCCC(C)C4)ncnc32)c1 (stereo unspecified)	i
CN1CCN(C(=O)c2nn(C)c3c2CCCC3)CC12CCNC(=O)CC2 (stereo unspecified)	-13%
O=C(NC1CC1)c1nc(-c2ccc(F)cc2)c2cnccn12	11µM*
O=C1NC(=NC2CCCCC2)C2(CCN(Cc3ccsc3)CC2)N1c1cccnc1	-3%
CCCCN(C(=O)C1CCC(CNS(=O)(=O)c2cccc3nsnc23)CC1)c1ccccc1 (stereo unspecified)	2.2µM*
O=C(O)CCC(=O)N1CCC(N(Cc2cccnc2)C2CCOCC2)CC1	9%
O=C1[C@H]2CN(Cc3ccc(Cl)c(F)c3)C[C@H]2C(=O)N1Cc1ccc2c(c1)OCO2	16%
COC(=O)c1ccc(NC(=O)c2c(NCc3ccc(OC)c(OC)c3)sc3c2CCCC3)cc1	11µM*
CN1CCN(C(=O)c2cnn(-c3ccccc3)c2C2CCN(C(=O)OC(C)(C)C)CC2)CC1	-21%
Cc1ccc(C(=O)N2CCC(N3C(=O)CCC3C(=O)NCc3cccnc3)CC2)cc1F (stereo unspecified)	-11%
CCS(=O)(=O)N1CC(=O)N(c2cccc(Cl)c2)C(C)(C(=O)NC2CCCCCC2)C1 (stereo unspecified)	-18%
CCOc1ccc(C2c3c(-c4ccccc4O)n[nH]c3C(=O)N2Cc2ccncc2)cc1 (stereo unspecified)	14µM*
Cc1ccc(-c2cn3c(n2)sc2cc(C(=O)NCCCN4CCCCC4)ccc23)cc1	2.5µM*
O=C(C1CC1)N1CCOC[C@H](Oc2ccccc2)C1	-1%[44.1 µM]
SMILES	Pf Dd2 inh
Cc1ccc(Cl)cc1NC(=O)Cn1c(=O)n(Cc2ccc(C(=O)NCc3ccc4c(c3)OCO4)cc2)c(=O)c2ccccc21	-17%
CCCCC(=O)OC1=C(C(=O)c2ccccc2)N(CC)S(=O)(=O)c2ccccc21	1%
Cc1noc(-c2cn(C3CCN(C(=O)c4cc(Cl)ccc4F)C3)nn2)n1 (stereo unspecified)	i
CC(C)CCNC(=O)CN1C(=O)COc2ccc(S(=O)(=O)N3CCOCC3)cc21	0%
COC(=O)CNC(=O)c1cc(-c2cccc(C(F)(F)F)c2)c2nncn2n1	9%
CCn1ccc2cc(S(=O)(=O)N3CCC(C(=O)NCCc4ccc(SC)cc4)CC3)ccc21	8.9µM*
COC(=O)c1cc2sccc2n1Cc1ccc(F)cc1	i
O=C(Cc1ccccc1)N1CCCC2(CNc3ccccc3[S+](=O)([O-])N2)C1 (stereo unspecified)	i
CCC(C)NC(=O)Cn1c(-c2cccs2)cc2cc(Cl)ccc21 (stereo unspecified)	-11%
O=C(CCc1ccccc1)N1CCCC(c2nn[nH]n2)C1 (stereo unspecified)	28%
CCC[C@H]1CN(S(=O)(=O)c2ccc(CC)s2)C[C@@H]1N	-21%
CCC(=O)C1=C(c2cccc([N+](=O)[O-])c2)N(C(=O)CC)n2c(nnc2C2CCCCC2)S1	1.4µM*
CN1C(=O)CC(C(=O)O)C12CCN(Cc1cncs1)CC2 (stereo unspecified)	0%
CN1CCN(C2CCN(CCc3ccccc3)C2=O)CC1 (stereo unspecified)	i
O=C(O)c1ccc(CN2CC[C@@H](c3ccc4c(c3)OCO4)[C@H](O)C2)cc1	-13%
CC(C)c1noc([C@@H]2C[C@H]3C(=O)NCCCCCCN(C(=O)c4ccco4)[C@H]3C2)n1	-8%
O=C(NCCc1ccc(F)cc1)C(=O)NCC(c1cccs1)S(=O)(=O)c1ccc(Cl)cc1 (stereo unspecified)	-14%
CN(Cc1ccccc1)[C@@H]1[C@H](O)[C@H](CO)O[C@@H]1CNC(=O)Nc1ccc(F)cc1F	i
COCCN1C(=O)c2ccccc2C(C(=O)NCCC(C)C)C12CCCC2 (stereo unspecified)	-19%

Assay outcomes: PubChem, National Center for Advancing Translational Sciences (NCATS)
